Assay results published in PubChem BioAssay (Tox21).
Inconclusive results are not listed. A call without a number means that no potency is given here. Calls of active or inactive are those of the source. Unless noted, calls come from the whole dose curve; as a rule, active = well fitted curve in the direction sought with a large enough effect in the repeat runs; inconclusive = weak or mixed curves; inactive = no such curve, though single readings can be large; an effect the other way counts as inactive or inconclusive.

How the values were obtained:
[1] = target: Aryl hydrocarbon receptor (Homo sapiens) (UniProt P35869); assay: qHTS assay to identify small molecule that activate the aryl hydrocarbon receptor (AhR) signaling pathway (AID 743085); details: HepG2 AhR-luc (HG2L7.5c1), luciferase, 24 h; series mostly up to 70.3 µM; note: nearly all actives have a fitted effect of over 15% in size; note: potency is the fitted concentration of half-maximal effect;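 for activation: HG2L7.5c1 human HepG2 liver cells with stably integrated DRE-driven firefly reporter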
Outline: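 Compounds were tested in HepG2 hepatocellular carcinoma cells harbouring a stably integrated luciferase gene under control of 20 DREs. Increased reporter signal after 24 h treatment at 37C was taken as AhR activation.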

[2] = qHTS assay to identify small molecule that activate the aryl hydrocarbon receptor (AhR) signaling pathway - cell viability counter screen (AID 743086); details: HepG2-AhR-luc viability, CellTiter-Fluor, 24 h; series mostly up to 70.3 µM; note: nearly all actives have a fitted effect of over 45% in size; note: potency is the fitted concentration of half-maximal effect
Outline: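 HepG2-AhR-luc (HG2L7.5c1) cells, 4000/well, treated 24 h at 37 C with compound; viability measured as CellTiter-Fluor fluorescence after 30 min in the same wells as the luciferase read.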

[3] = target: Peroxisome proliferator-activated receptor gamma (Homo sapiens) (UniProt P37231); assay: qHTS assay to identify small molecule antagonists of the peroxisome proliferator-activated receptor gamma (PPARg) signaling pathway (AID 743191; calls by dose curve; note: nearly all actives have a fitted effect of over 30% in size; note: potency is the fitted concentration of half-maximal effect); details: HEK293H PPARg-UAS-bla, beta-lactamase ratio, antagonist, 17 h; series mostly up to 62.6 µM
Outline: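 GeneBLAzer PPARg UAS-bla HEK293H cells, 5 h post-plating, exposed to compounds 17 h at 37C. LiveBLAzer B/G FRET substrate added for 1 h at room temperature; beta-lactamase reporter read by fluorescence intensity.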

[4] = qHTS assay to identify small molecule antagonists of the peroxisome proliferator-activated receptor gamma (PPARg) signaling pathway - cell viability counter screen (AID 743194); details: PPARg-bla HEK293H viability, CellTiter-Glo luminescence, 17 h, co-treated with 50 nM rosiglitazone; series mostly up to 62.6 µM; note: nearly all actives have a fitted effect of over 55% in size; note: potency is the fitted concentration of half-maximal effect
Outline: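 Cytotoxicity counter screen in PPARg-bla HEK293H cells, same wells as reporter assay. Compounds plus 50 nM rosiglitazone (final) for 17 h at 37 C, then viability read by CellTiter-Glo luminescence.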

[5] = qHTS assay for small molecule agonists of the antioxidant response element (ARE) signaling pathway (AID 743202; active = well fitted activation curve with a large enough effect in the signal ratio in the repeat runs, not every such curve was filed as active; the % refers to the signal ratio; note: potency is the fitted concentration of half-maximal effect); details: HepG2 ARE-bla reporter, beta-lactamase FRET, 16 h; series mostly up to 73.3 µM
Outline: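 HepG2 ARE-bla cells; 16 h treatment at 37 C; FRET-based beta-lactamase fluorescence read after 2 h substrate incubation at room temperature.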

[6] = qHTS assay for small molecule agonists of the antioxidant response element (ARE) signaling pathway - cell viability counter screen (AID 743203; calls by dose curve; note: nearly all actives have a fitted effect of over 55% in size); details: ARE-bla HepG2 viability, CellTiter-Glo luminescence, 16 h; series mostly up to 73.3 µM
Outline: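 Parallel cytotoxicity read-out for the ARE-bla screen: HepG2 reporter cells, 16 hrs with compounds, then CellTiter-Glo luminescence.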

[7] = qHTS assay for small molecule activators of the heat shock response signaling pathway - cell viability counter screen (AID 743209); details: HSE-bla HeLa viability, CellTiter-Glo luminescence, 5 h; series mostly up to 62.6 µM; note: nearly all actives have a fitted effect of over 50% in size
Outline: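 To flag cytotoxic compounds, HSE-bla HeLa cells plated at 1500 cells/well were dosed for 5 h at 37 C, followed by the reporter FRET read and then CellTiter-Glo, with luminescence recorded 30 min after reagent addition.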

[8] = qHTS assay for small molecule activators of the heat shock response signaling pathway (AID 743210; active = well fitted activation curve with a large enough effect in the signal ratio in the repeat runs, with a control signal flat, not every such curve was filed as active; the % refers to the signal ratio;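 note: HeLa cells with beta-lactamase reporter driven by heat shock elements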); details: HeLa HSE-bla reporter, beta-lactamase ratio, 5 h; series mostly up to 62.6 µM
Outline: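 Following overnight attachment, HSE-bla HeLa cells received test compounds for 5 h at 37 C; beta-lactamase activity was then detected via FRET substrate fluorescence.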

[9] = qHTS assay to identify small molecule agonists of the peroxisome proliferator-activated receptor delta (PPARd) signaling pathway - cell viability counter screen (AID 743211); details: PPARd-bla HEK293H viability, CellTiter-Glo luminescence, 17 h; series mostly up to 62.6 µM; note: nearly all actives have a fitted effect of over 55% in size; note: potency is the fitted concentration of half-maximal effect
Outline: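 Counter screen for cytotoxicity run in parallel with the PPARd reporter screen. Beta-lactamase reporter HEK293H cells exposed to compounds 17 h; ATP-based CellTiter-Glo luminescence quantified viability.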

[10] = qHTS assay to identify small molecule antagonists of the peroxisome proliferator-activated receptor delta (PPARd) signaling pathway - cell viability counter screen (AID 743213); details: PPARd-bla HEK293H viability, CellTiter-Glo luminescence, 17 h; series mostly up to 62 µM; note: nearly all actives have a fitted effect of over 50% in size
Outline: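 In this counter screen, HEK293H cells carrying a UAS-beta-lactamase reporter are co-treated with test compounds and 300 nM L165041 (final) for 17 h at 37 C; cell viability is quantified by CellTiter-Glo luminescence.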

[11] = qHTS assay to identify small molecule agonists of the farnesoid-X-receptor (FXR) signaling pathway - cell viability counter screen (AID 743218); details: FXR-bla HEK293T viability, CellTiter-Glo luminescence, 16 h; series mostly up to 62.6 µM; note: nearly all actives have a fitted effect of over 45% in size; note: potency is the fitted concentration of half-maximal effect
Outline: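 Same-well cytotoxicity check on FXR-UAS-bla HEK 293T cells: 5 h attachment, 16 h compound at 37 C, CellTiter-Glo luminescence read at room temperature after 30 min.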

[12] = qHTS assay to identify small molecule antagonists of the farnesoid-X-receptor (FXR) signaling pathway - cell viability counter screen (AID 743221; active = well fitted cell-killing curve with a large enough effect in the repeat runs, not every such curve was filed as active; note: nearly all actives have a fitted effect of over 50% in size); details: FXR-bla HEK293T viability, CellTiter-Glo luminescence, 16 h; series mostly up to 62.6 µM
Outline: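 Multiplexed counter screen: viability of FXR-bla HEK 293T cells under agonist stimulation by chenodeoxycholic acid (50 uM, final) and test compound for 16 h at 37 C, measured by CellTiter-Glo luminescence in the reporter wells.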

[13] = qHTS assay to identify small molecule agonists of the vitamin D receptor (VDR) signaling pathway - cell viability counter screen (AID 743224); details: VDR-bla HEK293T viability, CellTiter-Glo luminescence, 16 h; series mostly up to 62.6 µM; note: nearly all actives have a fitted effect of over 50% in size
Outline: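 Counter screen for cytotoxicity: VDR-bla cells at 2,000 cells/well, 16 h compound exposure, then CellTiter-Glo luminescence after the beta-lactamase measurement.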

[14] = target: Peroxisome proliferator-activated receptor delta (Homo sapiens) (UniProt Q03181); assay: qHTS assay to identify small molecule antagonists of the peroxisome proliferator-activated receptor delta (PPARd) signaling pathway (AID 743215; active = well fitted inhibition curve with a large enough effect in the signal ratio in the repeat runs, not every such curve was filed as active; the % refers to the signal ratio;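 note: cells stimulated with agonist L165041 at 300 nM final during compound exposure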); details: HEK293H PPARd-UAS-bla, beta-lactamase FRET ratio, antagonist, 17 h; series mostly up to 62 µM
Outline: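 Screen format: qHTS, antagonist mode. HEK293H PPARd-bla cells received compound and 300 nM L165041 (final), 17 h, 37 C. Beta-lactamase detected via FRET substrate fluorescence, 2 h, room temperature.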

[15] = target: Vitamin D3 receptor (Homo sapiens) (UniProt P11473); assay: qHTS assay to identify small molecule agonists of the vitamin D receptor (VDR) signaling pathway (AID 743222; calls by dose curve); details: HEK293T VDR-UAS-bla, beta-lactamase FRET ratio, 16 h; series mostly up to 63.5 µM
Outline: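 Using LiveBLAzer B/G FRET detection, agonism was scored in VDR-bla cells exposed overnight (16 h, 37C) to DMSO-dissolved compounds; substrate incubation was 2 h at room temperature.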

[16] = target: Peroxisome proliferator-activated receptor delta (Homo sapiens) (UniProt Q03181); assay: qHTS assay to identify small molecule agonists of the peroxisome proliferator-activated receptor delta (PPARd) signaling pathway (AID 743212; calls by dose curve); details: HEK293H PPARd-UAS-bla, beta-lactamase FRET ratio, 17 h; series mostly up to 62.6 µM
Outline: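 Tox21 library screened in GeneBLAzer PPARd UAS-bla HEK293H cells. After compound treatment at 37 C, a FRET-based beta-lactamase substrate was applied for 2 h and fluorescence recorded.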

[17] = target: Bile acid receptor (Homo sapiens) (UniProt Q96RI1); assay: qHTS assay to identify small molecule agonists of the farnesoid-X-receptor (FXR) signaling pathway (AID 743220; active = well fitted activation curve with a large enough effect in the signal ratio in the repeat runs, not every such curve was filed as active; the % refers to the signal ratio); details: HEK293T FXR-UAS-bla, beta-lactamase FRET ratio, 16 h; series mostly up to 62.6 µM
Outline: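 FXR-UAS-bla HEK 293T cells carrying a UAS-driven beta-lactamase reporter were plated for 5 h at 37C/5% CO2, then exposed to DMSO-dissolved Tox21 10K compounds for 16 h at 37C. A LiveBLAzer B/G FRET substrate was loaded for 2 h at room temperature before fluorescence reading.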

[18] = target: Vitamin D3 receptor (Homo sapiens) (UniProt P11473); assay: qHTS assay to identify small molecule antagonists of the vitamin D receptor (VDR) signaling pathway (AID 743223; active = well fitted inhibition curve with a large enough effect in the signal ratio in the repeat runs, not every such curve was filed as active; the % refers to the signal ratio); details: VDR-UAS-bla HEK293T, beta-lactamase FRET ratio, 16 h; series mostly up to 61 µM
Outline: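 Cells carrying a VDR-driven beta-lactamase reporter (VDR-bla) were co-treated with compound and 3 nM final 1alpha,25-dihydroxyvitamin D3 for 16 h at 37C; reporter activity was measured as FRET substrate fluorescence after 2 h at room temperature.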

[19] = target: Bile acid receptor (Homo sapiens) (UniProt Q96RI1); assay: qHTS assay to identify small molecule antagonists of the farnesoid-X-receptor (FXR) signaling pathway (AID 743217; active = well fitted inhibition curve with a large enough effect in the signal ratio in the repeat runs, not every such curve was filed as active; the % refers to the signal ratio); details: HEK293T FXR-UAS-bla, beta-lactamase ratio, CDCA-stimulated, 16 h; series mostly up to 62.6 µM
Outline: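 Quantitative HTS, beta-lactamase reporter format: FXR-UAS-bla HEK 293T cells co-treated 16 h at 37 °C with compounds and 50 uM final chenodeoxycholic acid, then read by B/G FRET fluorescence.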

Vitamin D3 receptor (Homo sapiens), sequence (P11473 whole entry, looked up): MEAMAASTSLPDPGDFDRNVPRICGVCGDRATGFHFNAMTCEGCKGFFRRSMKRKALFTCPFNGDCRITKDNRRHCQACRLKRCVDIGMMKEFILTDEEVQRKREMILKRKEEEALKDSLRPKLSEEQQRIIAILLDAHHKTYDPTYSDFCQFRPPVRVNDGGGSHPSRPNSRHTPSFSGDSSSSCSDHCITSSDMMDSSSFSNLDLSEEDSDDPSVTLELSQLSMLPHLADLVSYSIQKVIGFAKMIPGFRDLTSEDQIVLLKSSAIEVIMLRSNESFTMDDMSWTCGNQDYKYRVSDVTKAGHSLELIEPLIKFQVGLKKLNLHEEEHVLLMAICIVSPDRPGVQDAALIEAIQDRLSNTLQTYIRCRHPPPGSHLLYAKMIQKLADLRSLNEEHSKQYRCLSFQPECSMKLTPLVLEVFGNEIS
Bile acid receptor (Homo sapiens), sequence (Q96RI1 whole entry, looked up): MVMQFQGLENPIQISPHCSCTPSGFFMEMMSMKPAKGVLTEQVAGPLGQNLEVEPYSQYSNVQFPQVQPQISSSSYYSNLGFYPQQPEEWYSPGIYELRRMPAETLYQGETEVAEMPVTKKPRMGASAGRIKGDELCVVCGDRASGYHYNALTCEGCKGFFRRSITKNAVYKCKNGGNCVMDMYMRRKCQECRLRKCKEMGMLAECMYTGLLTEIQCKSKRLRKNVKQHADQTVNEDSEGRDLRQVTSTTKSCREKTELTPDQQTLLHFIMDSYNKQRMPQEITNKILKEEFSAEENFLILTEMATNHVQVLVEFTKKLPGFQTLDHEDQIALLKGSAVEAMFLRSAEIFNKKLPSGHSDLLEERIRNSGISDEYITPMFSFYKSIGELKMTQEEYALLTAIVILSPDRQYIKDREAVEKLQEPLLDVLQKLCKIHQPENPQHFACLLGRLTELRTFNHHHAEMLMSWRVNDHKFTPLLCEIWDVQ
Peroxisome proliferator-activated receptor gamma (Homo sapiens), sequence (P37231 whole entry, looked up): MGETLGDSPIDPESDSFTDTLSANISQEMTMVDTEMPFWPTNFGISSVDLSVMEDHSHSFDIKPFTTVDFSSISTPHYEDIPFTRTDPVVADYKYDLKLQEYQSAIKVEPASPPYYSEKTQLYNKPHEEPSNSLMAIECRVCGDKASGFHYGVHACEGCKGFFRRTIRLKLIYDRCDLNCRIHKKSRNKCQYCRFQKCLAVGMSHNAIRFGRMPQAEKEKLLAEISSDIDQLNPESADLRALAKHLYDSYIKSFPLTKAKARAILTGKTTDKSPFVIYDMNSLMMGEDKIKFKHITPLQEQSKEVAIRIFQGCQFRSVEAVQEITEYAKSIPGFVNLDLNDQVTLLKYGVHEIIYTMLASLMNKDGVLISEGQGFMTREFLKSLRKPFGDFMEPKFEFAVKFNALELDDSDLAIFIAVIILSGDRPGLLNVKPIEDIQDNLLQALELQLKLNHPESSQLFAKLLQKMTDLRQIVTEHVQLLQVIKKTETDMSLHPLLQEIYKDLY
Aryl hydrocarbon receptor (Homo sapiens), sequence (P35869 whole entry, looked up): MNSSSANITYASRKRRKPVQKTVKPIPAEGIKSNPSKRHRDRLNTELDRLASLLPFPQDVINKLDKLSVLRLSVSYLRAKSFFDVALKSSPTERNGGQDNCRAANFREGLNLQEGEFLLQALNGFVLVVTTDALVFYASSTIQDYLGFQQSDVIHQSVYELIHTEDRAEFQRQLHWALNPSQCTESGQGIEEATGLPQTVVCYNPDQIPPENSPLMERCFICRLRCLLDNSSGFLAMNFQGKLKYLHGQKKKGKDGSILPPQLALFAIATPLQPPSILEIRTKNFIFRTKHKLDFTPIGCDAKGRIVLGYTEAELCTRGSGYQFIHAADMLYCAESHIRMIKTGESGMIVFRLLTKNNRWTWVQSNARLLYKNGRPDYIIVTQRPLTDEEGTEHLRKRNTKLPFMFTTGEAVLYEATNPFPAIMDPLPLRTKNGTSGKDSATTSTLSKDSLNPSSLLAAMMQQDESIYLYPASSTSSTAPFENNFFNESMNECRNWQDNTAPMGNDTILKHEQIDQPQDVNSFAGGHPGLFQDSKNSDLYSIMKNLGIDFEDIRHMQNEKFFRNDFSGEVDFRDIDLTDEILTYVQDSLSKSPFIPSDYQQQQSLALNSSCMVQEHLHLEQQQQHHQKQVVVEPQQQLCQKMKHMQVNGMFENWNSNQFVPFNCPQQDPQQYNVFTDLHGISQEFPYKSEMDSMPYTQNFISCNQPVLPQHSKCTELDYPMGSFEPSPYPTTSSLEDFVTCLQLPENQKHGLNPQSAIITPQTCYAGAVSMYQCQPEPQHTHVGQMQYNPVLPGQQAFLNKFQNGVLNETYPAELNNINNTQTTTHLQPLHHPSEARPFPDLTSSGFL
Peroxisome proliferator-activated receptor delta (Homo sapiens), sequence (Q03181 whole entry, looked up): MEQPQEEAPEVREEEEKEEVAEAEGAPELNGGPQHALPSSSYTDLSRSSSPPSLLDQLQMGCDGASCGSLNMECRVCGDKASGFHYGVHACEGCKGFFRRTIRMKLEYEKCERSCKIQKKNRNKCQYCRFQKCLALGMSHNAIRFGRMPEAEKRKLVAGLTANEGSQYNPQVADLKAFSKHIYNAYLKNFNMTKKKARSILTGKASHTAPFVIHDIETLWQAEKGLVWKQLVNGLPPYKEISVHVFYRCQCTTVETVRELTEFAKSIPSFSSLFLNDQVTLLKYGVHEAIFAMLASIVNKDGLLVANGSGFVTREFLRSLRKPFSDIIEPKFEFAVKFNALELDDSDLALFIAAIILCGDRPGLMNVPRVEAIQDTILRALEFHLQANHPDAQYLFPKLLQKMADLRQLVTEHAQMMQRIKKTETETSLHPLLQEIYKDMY

Structure (SMILES) | Potency [1] | Potency [2] | Potency [3] | Potency [4] | Potency [5] | Potency [6] | Potency [7] | Potency [8] | Potency [9] | Potency [10] | Potency [11] | Potency [12] | Potency [13] | Potency [14] | outcome [15] | Potency [16] | Potency [17] | outcome [18] | Potency [19]
O=C(O)c1cccnc1C(=O)O | inactive | inactive | inactive | inactive | inactive | inactive | inactive | inactive | inactive | inactive | inactive | inactive | inactive |  |  |  |  |  | 
O=C(Nc1ccc([N+](=O)[O-])cc1)Nc1ccc([N+](=O)[O-])cc1 | inactive | inactive | inactive | 1.33 µM (active) | 2.66 µM (active) |  | inactive | inactive |  |  | 0.75 µM (active) |  |  | inactive | inactive |  |  |  | 
CCCC1C(CC)=CC(CC)=CN1c1ccccc1 (configuration not stated) | inactive | inactive | inactive | inactive | 54.5 µM (active) | inactive | inactive | inactive |  | inactive | inactive | inactive |  |  | inactive | inactive | inactive |  | 
Cc1oc(C)c(C(=O)Nc2ccccc2)c1C | 24.3 µM (active) | inactive | 24.5 µM (active) | inactive |  | inactive | inactive | inactive | inactive |  | inactive |  |  |  | inactive | inactive |  | inactive | 
NC(=O)Nc1ccc(Cl)cc1 | inactive | inactive | inactive |  | inactive | inactive | inactive | inactive | inactive | inactive | inactive | inactive | inactive |  | inactive | inactive |  | inactive | 
N#C/C(=C1\SCC(c2ccccc2Cl)S1)n1ccnc1 (configuration not stated) | 7.5 µM (active) | inactive |  | inactive | inactive | inactive | inactive |  | inactive | inactive | inactive | inactive | inactive | inactive |  |  |  |  | 
CCCCCCCCCCCC[N+](C)(C)CC(=O)[O-] | inactive | inactive | inactive | inactive |  |  | inactive | inactive | 15.5 µM (active) |  |  |  |  | inactive | inactive | inactive |  | inactive | inactive
CCCCC(=O)O[C@]1(C(=O)CO)CC[C@H]2[C@@H]3CCC4=CC(=O)CC[C@]4(C)[C@H]3[C@@H](O)C[C@@]21C | inactive | inactive |  | inactive | inactive | inactive | inactive | inactive | inactive | inactive | inactive | inactive | inactive | inactive |  | inactive | inactive |  | inactive
O=C(O)C(Cc1cc(I)c(O)c(I)c1)c1ccccc1 (configuration not stated) | inactive | inactive | 37.6 µM (active) | inactive | inactive | inactive | inactive | inactive | inactive | inactive | inactive | inactive | inactive | inactive |  | inactive |  |  | 
C/C=C(\C)C(=O)OCCC(C)CCC=C(C)C (configuration not stated) | inactive | inactive |  | inactive | inactive | inactive | inactive | inactive | inactive | inactive | inactive | inactive | inactive |  | inactive |  | inactive | inactive | inactive
O=S1OCCO1 | inactive | inactive | inactive | inactive | inactive | inactive | inactive | inactive | inactive | inactive | inactive | inactive | inactive |  | inactive |  |  |  | 
Cc1cc(O)c(C(C)C)cc1Cl | inactive | inactive |  | inactive | inactive |  | inactive | inactive | inactive | inactive | inactive | inactive | inactive | inactive | inactive | inactive | inactive | inactive | inactive
CO[C@H]1C=CO[C@@]2(C)Oc3c(C)c(O)c4c(O)c(c5c(c4c3C2=O)=NC2(CCN(CC(C)C)CC2)N=5)NC(=O)/C(C)=C\C=C/[C@H](C)[C@H](O)[C@@H](C)[C@@H](O)[C@@H](C)[C@H](OC(C)=O)[C@@H]1C | inactive | 15 µM (active) |  | inactive |  |  | inactive | inactive | 24 µM (active) |  |  |  |  |  |  |  |  |  | 
